PubChem BioAssay (NCI)
This is part of a sample that, as a whole, favours compounds with a hit. Of some 79,000 tested, about 15% had one in any assay. Calls of active or inactive are those of the source. Cut-off read from the data, not from the text of the source: active = growth inhibition above about 70%; inactive = the rest.

Test: NCI Yeast Anticancer Drug Screen. Data for the rad18 strain (AID 177)
Conditions: S. cerevisiae rad18 mutant growth inhibition; at 1.2 µM; hits give high values
How it was run: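 Measured value is growth inhibition of a yeast strain bearing a DNA repair alteration, referenced to vehicle-treated cells.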

| SMILES | growth inhibition |
| --- | --- |
| CCOP(=O)(OCC)C(Cc1ccccc1)N=C(c1ccccc1)c1ccccc1 (stereo not drawn) | 8% (inactive) |
| CCc1ncnc2cc(OCC3CO3)c(OC)cc12 (stereo not drawn) | 73% (active) |
| CCOC(=O)[C@H]1Nc2ccccc2C2c3ccccc3CC21 (stereo partly drawn) | -31% (inactive) |
| O=CNc1ccc2c(c1)C(=O)c1ccccc1-2 | 2% (inactive) |
| CCOc1ccc2c(c1)c(CC(=O)O)cn2C | 3% (inactive) |
| OC1CSCCCSCCSCCCSC1 | -30% (inactive) |
| N#Cc1c(N)[nH]c2ccc(Sc3ccccc3)cc12 | 12% (inactive) |
| Cc1ccc(-c2ccc(Nc3c4ccccc4nc4ccccc34)cc2)cn1 | 0% (inactive) |
| c1ccc2c(c1)NC(NC1Nc3ccccc3N1)N2 | 3% (inactive) |
| OC(COc1cccc2ccccc12)CN1CCOCC1 (stereo not drawn) | 32% (inactive) |
| CCC/C(Cl)=N\OC(=O)Nc1ccc(Br)cc1 | 71% (active) |
| COc1ccc(/C=C2\SC(=S)N(/C=C/c3nc4ccccc4[nH]c3=O)C2=O)cc1OC | 10% (inactive) |
| O=C(NNc1ccnc2cc(Cl)ccc12)/C(=C\c1ccccc1Cl)NC(=O)c1ccccc1 | -1% (inactive) |
| CSC1=NNC(SC)=NN1 | 4% (inactive) |
| Cc1c(C2=C(Br)C(=O)N(C)C2=O)c(=O)n(C)c(=O)n1C | 17% (inactive) |
| NCCNc1ccc(NCCN)c2c1C(=O)c1c(O)ccc(O)c1C2=O | 4% (inactive) |
| Cn1c(=O)c(-c2ccccc2)c(N=[N+]=[N-])c2ccccc21 | 7% (inactive) |
| CCCCCCCCCCCCCCCCCCOCC(O)COP(=O)(O)OCC1OC(n2cc(F)c(=O)[nH]c2=O)CC1O (stereo not drawn) | 27% (inactive) |
| CCS(=O)(=O)c1ccc(/C=C/C=N/NC(=S)NCC(C)C)cc1 | 6% (inactive) |
| CCC(=O)Oc1c(Cl)cc(Cl)c2ccccc12 | -3% (inactive) |

| SMILES | growth inhibition |
| --- | --- |
| COc1cc2c3c(cccc3c1)C(=O)N(CCN(C)C)C2=O | -34% (inactive) |
| CN(C)c1ccc(C(C#N)=C(C#N)C#N)cc1 | 0% (inactive) |
| O=C(CCCN1CCC2(CC1)CC(=O)N(N1CCCCCC1)C2=O)c1ccc(F)cc1 | 29% (inactive) |
| O=C1C2C(C(=O)N1c1ccc(OCc3ccccc3)cc1)C1c3ccccc3C2C2CCCCN21 (stereo not drawn) | -3% (inactive) |
| CCN(CC)CCC(=O)c1ccc(Oc2ccc(F)cc2)cc1 | 4% (inactive) |
| O=Nc1c(NO)ccc2nn(-c3ccccc3)nc12 | 79% (active) |
| CC(=O)SCCC[Si](C)(C)CCCSC(C)=O | -5% (inactive) |
| O=C(O)C1CCCCC1c1c2ccc(=O)c(O)c-2oc2c(O)c(O)ccc12 (stereo not drawn) | -8% (inactive) |
| Cc1ccc(NN(NC(=O)OC(C)C)C(=O)OC(C)C)cc1 | -3% (inactive) |
| O=C1c2ccccc2C(=O)c2cc(CBr)ccc21 | 2% (inactive) |
| Cc1c(C(Cc2ccccc2N(C)C(=O)/C=C\C(=O)O)c2c[nH]c3ccccc23)c2ccccc2n1C (stereo not drawn) | -14% (inactive) |
| CC(C)/C(Cl)=N\OC(=O)Nc1ccc(F)cc1 | -1% (inactive) |
| O=C1OC(=O)C2CCCC3CCCC1C32 (stereo not drawn) | 25% (inactive) |
| CCOC(=O)C(NC(=O)c1ccccc1)(N1CCN(c2cc3c(cc2F)c(=O)c(C(=O)O)cn3C2CC2)CC1)C(F)(F)F (stereo not drawn) | -3% (inactive) |
| COc1ccc(NC(=S)N/N=C(\c2ccccc2)c2ccccn2)cc1 | -3% (inactive) |
| C=CCC1=C(C)C(OC(=O)/C=C/c2ccccc2)CC1=O (stereo not drawn) | -5% (inactive) |
| NNc1c(F)c(F)cc(F)c1F | -9% (inactive) |
| COP(=O)(OC)/C(=C\C1=CN(C(c2ccccc2)(c2ccccc2)c2ccccc2)CN1)NC=O | -7% (inactive) |
| COC(=O)c1cc(-c2ccc(C)cc2)[nH]c(=O)c1C#N | -17% (inactive) |

Same assay, conditions: S. cerevisiae rad18 mutant growth inhibition; at 3.7 µM; hits give high values

| SMILES | growth inhibition |
| --- | --- |
| CCOP(=O)(OCC)C(Cc1ccccc1)N=C(c1ccccc1)c1ccccc1 (stereo not drawn) | 4% (inactive) |
| CCc1ncnc2cc(OCC3CO3)c(OC)cc12 (stereo not drawn) | 84% (active) |
| CCOC(=O)[C@H]1Nc2ccccc2C2c3ccccc3CC21 (stereo partly drawn) | -36% (inactive) |
| O=CNc1ccc2c(c1)C(=O)c1ccccc1-2 | 3% (inactive) |
| CCOc1ccc2c(c1)c(CC(=O)O)cn2C | 5% (inactive) |
| OC1CSCCCSCCSCCCSC1 | -41% (inactive) |
| N#Cc1c(N)[nH]c2ccc(Sc3ccccc3)cc12 | 37% (inactive) |
| Cc1ccc(-c2ccc(Nc3c4ccccc4nc4ccccc34)cc2)cn1 | -10% (inactive) |
| c1ccc2c(c1)NC(NC1Nc3ccccc3N1)N2 | 10% (inactive) |
| OC(COc1cccc2ccccc12)CN1CCOCC1 (stereo not drawn) | 39% (inactive) |
| CCC/C(Cl)=N\OC(=O)Nc1ccc(Br)cc1 | 77% (active) |
| COc1ccc(/C=C2\SC(=S)N(/C=C/c3nc4ccccc4[nH]c3=O)C2=O)cc1OC | 20% (inactive) |
| O=C(NNc1ccnc2cc(Cl)ccc12)/C(=C\c1ccccc1Cl)NC(=O)c1ccccc1 | 10% (inactive) |
| CSC1=NNC(SC)=NN1 | 13% (inactive) |
| Cc1c(C2=C(Br)C(=O)N(C)C2=O)c(=O)n(C)c(=O)n1C | 46% (inactive) |
| NCCNc1ccc(NCCN)c2c1C(=O)c1c(O)ccc(O)c1C2=O | 18% (inactive) |
| Cn1c(=O)c(-c2ccccc2)c(N=[N+]=[N-])c2ccccc21 | -5% (inactive) |
| CCCCCCCCCCCCCCCCCCOCC(O)COP(=O)(O)OCC1OC(n2cc(F)c(=O)[nH]c2=O)CC1O (stereo not drawn) | -2% (inactive) |
| CCS(=O)(=O)c1ccc(/C=C/C=N/NC(=S)NCC(C)C)cc1 | 2% (inactive) |
| CCC(=O)Oc1c(Cl)cc(Cl)c2ccccc12 | 1% (inactive) |

| SMILES | growth inhibition |
| --- | --- |
| COc1cc2c3c(cccc3c1)C(=O)N(CCN(C)C)C2=O | -18% (inactive) |
| CN(C)c1ccc(C(C#N)=C(C#N)C#N)cc1 | 1% (inactive) |
| O=C(CCCN1CCC2(CC1)CC(=O)N(N1CCCCCC1)C2=O)c1ccc(F)cc1 | 49% (inactive) |
| O=C1C2C(C(=O)N1c1ccc(OCc3ccccc3)cc1)C1c3ccccc3C2C2CCCCN21 (stereo not drawn) | 12% (inactive) |
| CCN(CC)CCC(=O)c1ccc(Oc2ccc(F)cc2)cc1 | 26% (inactive) |
| O=Nc1c(NO)ccc2nn(-c3ccccc3)nc12 | 90% (active) |
| CC(=O)SCCC[Si](C)(C)CCCSC(C)=O | 1% (inactive) |
| O=C(O)C1CCCCC1c1c2ccc(=O)c(O)c-2oc2c(O)c(O)ccc12 (stereo not drawn) | 5% (inactive) |
| Cc1ccc(NN(NC(=O)OC(C)C)C(=O)OC(C)C)cc1 | -4% (inactive) |
| O=C1c2ccccc2C(=O)c2cc(CBr)ccc21 | 10% (inactive) |
| Cc1c(C(Cc2ccccc2N(C)C(=O)/C=C\C(=O)O)c2c[nH]c3ccccc23)c2ccccc2n1C (stereo not drawn) | -14% (inactive) |
| CC(C)/C(Cl)=N\OC(=O)Nc1ccc(F)cc1 | 0% (inactive) |
| O=C1OC(=O)C2CCCC3CCCC1C32 (stereo not drawn) | 67% (inactive) |
| CCOC(=O)C(NC(=O)c1ccccc1)(N1CCN(c2cc3c(cc2F)c(=O)c(C(=O)O)cn3C2CC2)CC1)C(F)(F)F (stereo not drawn) | -1% (inactive) |
| COc1ccc(NC(=S)N/N=C(\c2ccccc2)c2ccccn2)cc1 | 0% (inactive) |
| C=CCC1=C(C)C(OC(=O)/C=C/c2ccccc2)CC1=O (stereo not drawn) | 0% (inactive) |
| NNc1c(F)c(F)cc(F)c1F | -20% (inactive) |
| COP(=O)(OC)/C(=C\C1=CN(C(c2ccccc2)(c2ccccc2)c2ccccc2)CN1)NC=O | -18% (inactive) |
| COC(=O)c1cc(-c2ccc(C)cc2)[nH]c(=O)c1C#N | -11% (inactive) |
